# According to PubChem BioAssay AID1159580 (chemical genetic matrix, 2015):
# Hit rate of the full screen: of about 5,500 compounds, about 2,000 (36%) were called active. Another 18% or so got no clear call; they are omitted. This is one part of the list. Unmarked numbers belong to inactive results. Cut-off read from the data, not from the text of the source: active = normalized growth mostly below about 0.91 (no sharp cut-off); inconclusive = no clear call, values can overlap the other calls; inactive = mostly above about 0.92.
# Experiment: chemical genetic growth profiling, strain panel (AID 1159580);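 note: tested at 20 µM; growth read once vehicle control cultures reached saturation at 30 °C; 1 = growth at the plate median or of vehicle wells; lower values mean less growth of the strain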
# Details: S. cerevisiae deletion strains, growth OD
smiles,measurement,setting,value
CC(=O)Nc1c(C)c(C)c(C)c(C)c1NC(C)=O,normalized growth,"locus YAL013W, strain DEP1, hits give low values",1.01
same,normalized growth,"locus YBR229C, strain ROT2, hits give low values",1.01
same,normalized growth,"locus YDL101C, strain DUN1, hits give low values",1
same,normalized growth,"locus YDL134C, strain PPH21, hits give low values",1
same,normalized growth,"locus YDR150W, strain NUM1, hits give low values",0.989
same,normalized growth,"locus YEL061C, strain CIN8, hits give low values",1.02
same,normalized growth,"locus YGR078C, strain PAC10, hits give low values",0.994
same,normalized growth,"locus YHR030C, strain SLT2, hits give low values",1.14
same,normalized growth,"locus YHR087W, strain rtc3, hits give low values",0.997
same,normalized growth,"locus YJR043C, strain POL32, hits give low values",1.01
same,normalized growth,"locus YJR075W, strain HOC1, hits give low values",0.988
same,normalized growth,"locus YLR039C, strain RIC1, hits give low values",1.04
same,normalized growth,"locus YLR058C, strain SHM2 (second series), hits give low values",1.02
same,normalized growth,"locus YLR085C, strain ARP6, hits give low values",1.07
same,normalized growth,"locus YLR262C, strain YPT6, hits give low values",1.02
same,normalized growth,"locus YML094W, strain GIM5, hits give low values",1.04
same,normalized growth,"locus YMR219W, strain ESC1, hits give low values",1.02
same,normalized growth,"locus YMR263W, strain SAP30, hits give low values",1.01
same,normalized growth,"locus YNL153C, strain GIM3, hits give low values",0.995
same,normalized growth,"locus YNL298W, strain CLA4 (second series), hits give low values",1.06
same,normalized growth,"locus YNL322C, strain KRE1, hits give low values",1.01
same,normalized growth,"locus YNR030W, strain Alg12, hits give low values",1.03
same,normalized growth,"locus YPL055C, strain LGE1, hits give low values",1.03
same,normalized growth,"locus YPL241C, strain CIN2, hits give low values",1.15 [resistant] (active)
same,normalized growth,"locus YPR135W, strain CTF4, hits give low values",1.09
